The test system of test [1] is H1975. Nature of the test: area under confluence curve of compound monotherapy; compare to DMSO control AUC of the same experiment (AUC (confluence x time, arbitrary)). The method, boiled down: (§1)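 Adenocarcinoma lines were grown in RPMI 1640 with 10% FBS at 37 °C and 5% CO2, seeded at 20,000–30,000 cells/well in 48-well plates, and treated the next day with test compound alone at one dose: 1 uM or the highest dose giving <50% parental inhibition. Every 3–4 days the wells were washed with PBS and the drug was refreshed, and medium was drug-free from the DTP stage (10–21 days). IncuCyte tracked confluence until wells given only an EGFR inhibitor regrew. Area under the confluence curve was calculated in Prism, taking the median of triplicates where run, and set beside the vehicle value from the same experiment.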

Test [2] has as its system HCC2279. Described as above. The method in brief:
as §1

Test [3] relates to HCC2935. Described as above. The method in brief: as §1
The test system of test [4] is HCC4006. Described as above. The method, boiled down:
as §1

Test [5] has as its system HCC827. The test is described as above. The method, boiled down: as §1
Test [6] relates to II-18. Described as above. The method in brief: as §1
For test [7], the system named is H1975. Nature of the test: area under confluence curve of osimertinib + compound combination regimen (DTP regrowth); compare to osimertinib-only DTP control AUC of the same experiment (AUC (confluence x time, arbitrary)). To be noted: test compound dose 300 nM, DMSO control AUC in same experiment: 14522. The method in brief:
(§2)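 EGFR-mutant NSCLC lines went into 48-well plates at 20,000–30,000 cells/well in RPMI 1640 with 10% FBS and were kept at 37 °C, 5% CO2. Cells got either the EGFR inhibitor plus a fixed-dose test compound from the start through the persister stage (10–21 days) and then drug-free medium, or the inhibitor alone followed by the test compound. Medium was changed every 3–4 days until wells given only the inhibitor regrew to confluence. The endpoint was the area under the IncuCyte confluence–time curve, calculated in Prism and reported as the median of triplicates where available.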

The subject of test [8] is HCC2279. The description is as above. To be noted: test compound dose 300 nM, DMSO control AUC in same experiment: 27284. The method, boiled down: as §2
For test [9], the system named is HCC2935. The description is as above. The following applies: test compound dose 300 nM, DMSO control AUC in same experiment: 11459. The method in brief:
as §2

The test system of test [10] is HCC4006. The description is as above. To be noted: test compound dose 30 nM, DMSO control AUC in same experiment: 10921. The method in brief:
as §2

The subject of test [11] is HCC827. The test is described as above. The following applies: test compound dose 300 nM, DMSO control AUC in same experiment: 48895. The method, boiled down: as §2
The test system of test [12] is II-18. Described as above. The following applies: test compound dose 30 nM, DMSO control AUC in same experiment: 18996. The method in brief:
as §2

For the next test, the system named is PC9. Described as above. The method, boiled down:
as §2

Setting [13] is: 100 nM, DMSO control AUC in same experiment: 11459.
The mark [14] stands for this setting: 100 nM, DMSO control AUC in same experiment: 16638.
[15] abbreviates: 100 nM, DMSO control AUC in same experiment: 13556.
[16] abbreviates: 100 nM, DMSO control AUC in same experiment: 14522.
Where [17] appears, read: 1000 nM, DMSO control AUC in same experiment: 15857.
Setting [18] is: 1000 nM, DMSO control AUC in same experiment: 14404.
The mark [19] stands for this setting: 1000 nM, DMSO control AUC in same experiment: 19215.
Setting [20] is: 1000 nM, DMSO control AUC in same experiment: 18415.
Where [21] appears, read: 1000 nM, DMSO control AUC in same experiment: 21320.
The mark [22] stands for this setting: 1000 nM, DMSO control AUC in same experiment: 11834.

Consider `COC(=O)c1ccc([C@H]2c3[nH]c4ccccc4c3C[C@H](C(=O)OC)N2C(=O)CCl)cc1`, for which the “area under confluence curve” value was found to be 25200 in the test with H1975 [1] (100 nM, DMSO control AUC in same experiment: 26010); 9000 in the test with HCC2279 [2] (100 nM, DMSO control AUC in same experiment: 9426); 11700 in the test on HCC2935 [3] (setting [13]); 16200 in the test on HCC4006 [4] (setting [14]); 29100 in the test on HCC827 [5] (100 nM, DMSO control AUC in same experiment: 35394); 7620 in the test on II-18 [6] (setting [15]).

`Cc1nc(Nc2ncc(C(=O)Nc3c(C)cccc3Cl)s2)cc(N2CCN(CCO)CC2)n1` [Dasatinib]: the “area under confluence curve” value was determined as 4980 with H1975 [1] (setting [16]); 28300 in the test on HCC2279 [2] (100 nM, DMSO control AUC in same experiment: 29252); 10400 in the test on HCC2935 [3] (100 nM, DMSO control AUC in same experiment: 13875); 11900 with HCC4006 [4] (setting [14]); 25600 in the test on HCC827 [5] (100 nM, DMSO control AUC in same experiment: 30859); 10100 in the test with II-18 [6] (30 nM, DMSO control AUC in same experiment: 11408).

`O=C(c1cc(Cc2n[nH]c(=O)c3ccccc23)ccc1F)N1CCN(C(=O)C2CC2)CC1` [Olaparib]: the “area under confluence curve” value in the test on H1975 [1] (setting [17]) was determined as 12200; with HCC2279 [2] (setting [18]) it was 14700; in the test with HCC2935 [3] (setting [19]), 20800; with HCC4006 [4] (setting [20]), 19900; with HCC827 [5] (setting [21]), 20700; in the test on II-18 [6] (setting [22]) it was 10800.

For the molecule `Cc1nc(N2CCC3(CC2)CO[C@@H](C)[C@H]3N)c(CO)nc1-c1cccc(Cl)c1Cl`, the “area under confluence curve” value was found to be 17200 with H1975 [1] (setting [17]); 12100 in the test with HCC2279 [2] (setting [18]); 19100 with HCC2935 [3] (setting [19]); 19200 with HCC4006 [4] (setting [20]); 14900 in the test with HCC827 [5] (setting [21]); 3600 with II-18 [6] (setting [22]).

For `COc1nnc2ccc(N3CCC(c4ccc(OCCN5CCN(C)C(=O)[C@H]5C)cc4)CC3)nn12` + C=CC(=O)Nc1cc(Nc2nccc(-c3cn(C)c4ccccc34)n2)c(OC)cc1N(C)CCN(C)C [osimertinib], the “area under confluence curve” value came to 3520 in the test with H1975 [7] (dosing schedule: sequential, osimertinib-only DTP control AUC in same experiment: 12533); 15900 with H1975 [7] (dosing schedule: upfront, osimertinib-only DTP control AUC in same experiment: 18969); 2470 with HCC2279 [8] (dosing schedule: sequential, osimertinib-only DTP control AUC in same experiment: 5698); 13900 with HCC2279 [8] (dosing schedule: upfront, osimertinib-only DTP control AUC in same experiment: 30623); 2580 in the test with HCC2935 [9] (dosing schedule: sequential, osimertinib-only DTP control AUC in same experiment: 9121); 4310 in the test on HCC2935 [9] (dosing schedule: upfront, osimertinib-only DTP control AUC in same experiment: 12748). Moreover, the “area under confluence curve” value in the test on HCC4006 [10] (dosing schedule: sequential, osimertinib-only DTP control AUC in same experiment: 14882) stood at 6680; in the test with HCC4006 [10] (dosing schedule: upfront, osimertinib-only DTP control AUC in same experiment: 18913), 5730; in the test on HCC827 [11] (dosing schedule: sequential, osimertinib-only DTP control AUC in same experiment: 18675), 4180; in the test on HCC827 [11] (dosing schedule: upfront, osimertinib-only DTP control AUC in same experiment: 25542), 12300; in the test on II-18 [12] (dosing schedule: sequential, osimertinib-only DTP control AUC in same experiment: 16416) it was 4370; in the test on II-18 [12] (dosing schedule: upfront, osimertinib-only DTP control AUC in same experiment: 18996), 14400.

Regarding `C[C@@]1(C(=O)Nc2ccc(F)nc2)CCCN1c1nc(Nc2cc(C3CC3)n[nH]2)c2cccn2n1`, the “area under confluence curve” value came out at 17600 in the test on H1975 [1] (100 nM, DMSO control AUC in same experiment: 16540); 15900 in the test with HCC2279 [2] (100 nM, DMSO control AUC in same experiment: 14404); 20700 with HCC2935 [3] (100 nM, DMSO control AUC in same experiment: 19215); 20100 in the test on HCC4006 [4] (100 nM, DMSO control AUC in same experiment: 18415); 21300 with HCC827 [5] (100 nM, DMSO control AUC in same experiment: 21320); 9980 in the test on II-18 [6] (100 nM, DMSO control AUC in same experiment: 11834).

As to `CCN1CCN(Cc2ccc(Nc3ncc(F)c(-c4cc(F)c5nc(C)n(C(C)C)c5c4)n3)nc2)CC1` [Abemaciclib], the “area under confluence curve” value in the test with H1975 [1] (setting [16]) was determined as 13800; in the test on HCC2279 [2] (100 nM, DMSO control AUC in same experiment: 27284), 22900; in the test with HCC2935 [3] (setting [13]), 8290; with HCC4006 [4] (100 nM, DMSO control AUC in same experiment: 10921), 9680; in the test with HCC827 [5] (100 nM, DMSO control AUC in same experiment: 48895), 48500; in the test with II-18 [6] (setting [15]), 14000.

On to `C=CCn1c(=O)c2cnc(Nc3ccc(N4CCN(C)CC4)cc3)nc2n1-c1cccc(C(C)(C)O)n1` + C=CC(=O)Nc1cc(Nc2nccc(-c3cn(C)c4ccccc34)n2)c(OC)cc1N(C)CCN(C)C [osimertinib], for which the “area under confluence curve” value in the test with PC9 (test compound dose 100 nM, dosing schedule: sequential, osimertinib-only DTP control AUC in same experiment: 15001, DMSO control AUC in same experiment: 22064) was found to be 13500; with PC9 (test compound dose 100 nM, dosing schedule: sequential, osimertinib-only DTP control AUC in same experiment: 15044, DMSO control AUC in same experiment: 30604), 11300; in the test on PC9 (test compound dose 100 nM, dosing schedule: upfront, osimertinib-only DTP control AUC in same experiment: 20672, DMSO control AUC in same experiment: 30604) it was 16100; in the test on PC9 (test compound dose 100 nM, dosing schedule: upfront, osimertinib-only DTP control AUC in same experiment: 24924, DMSO control AUC in same experiment: 22064) it was 20200.

Consider `CS(=O)(=O)CCNCc1ccc(-c2ccc3ncnc(Nc4ccc(OCc5cccc(F)c5)c(Cl)c4)c3c2)o1` [Lapatinib] + C=CC(=O)Nc1cc(Nc2nccc(-c3cn(C)c4ccccc34)n2)c(OC)cc1N(C)CCN(C)C [osimertinib], for which the “area under confluence curve” value with PC9 (test compound dose 1000 nM, dosing schedule: sequential, osimertinib-only DTP control AUC in same experiment: 16279, DMSO control AUC in same experiment: 29345) was 21600; with PC9 (test compound dose 1000 nM, dosing schedule: upfront, osimertinib-only DTP control AUC in same experiment: 19769, DMSO control AUC in same experiment: 29345), 18300.

With `NC(=O)Nc1cc(-c2cccc(F)c2)sc1C(=O)N[C@H]1CCCNC1` + C=CC(=O)Nc1cc(Nc2nccc(-c3cn(C)c4ccccc34)n2)c(OC)cc1N(C)CCN(C)C [osimertinib], the “area under confluence curve” value is 4940 with PC9 (test compound dose 5 nM, dosing schedule: sequential, osimertinib-only DTP control AUC in same experiment: 7760, DMSO control AUC in same experiment: 29563) and 9410 in the test with PC9 (test compound dose 5 nM, dosing schedule: upfront, osimertinib-only DTP control AUC in same experiment: 11798, DMSO control AUC in same experiment: 29563).

`CCn1cc(-c2cccc(C(F)(F)F)c2)c2sc(C(=N)NC3CCS(=O)(=O)CC3)cc2c1=O` + C=CC(=O)Nc1cc(Nc2nccc(-c3cn(C)c4ccccc34)n2)c(OC)cc1N(C)CCN(C)C [osimertinib]: the “area under confluence curve” value worked out at 4010 in the test on PC9 (test compound dose 1000 nM, dosing schedule: sequential, osimertinib-only DTP control AUC in same experiment: 4730, DMSO control AUC in same experiment: 72888) and 6420 with PC9 (test compound dose 1000 nM, dosing schedule: upfront, osimertinib-only DTP control AUC in same experiment: 8775, DMSO control AUC in same experiment: 72888).

The record behind these values is the supplement of paper PMC9794691.
